This note sets out measurements from PubChem BioAssay (NCI).

This is part of a sample that, as a whole, favours compounds with a hit. Of some 79,000 tested, about 15% had one in any assay. Values without a mark were called inactive. The source made the active and inactive calls. No stated cut-off is given here; in the data, active means growth inhibition above about 70%; inactive means the rest.

A short description of test [1]: NCI Yeast Anticancer Drug Screen. Data for the rad50 strain (AID 155).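 Further: 0% = growth of vehicle-only cultures of the same strain.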 Particulars: S. cerevisiae rad50 strain growth inhibition; at 50.0 µM; stronger effect = higher value. The gist of the method:
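Inhibition values express reduced yeast growth in compound-treated cultures relative to vehicle-treated controls.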

A short description of test [2]: NCI Yeast Anticancer Drug Screen. Data for the mec2-1 strain (AID 157). Particulars: S. cerevisiae mec2-1 strain, at 50.0 µM, stronger effect = higher value. In short, it runs like this: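 Mutant yeast (mec2-1) grown with compound; growth inhibition relative to vehicle control reported.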
Test [3] in a line: NCI Yeast Anticancer Drug Screen. Data for the sgs1 mgt1 strain (AID 161).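 Further: 0% = growth of cultures given vehicle only.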 The following applies: S. cerevisiae sgs1 mgt1 strain, at 50.0 µM, stronger effect = higher value. The gist of the method: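 Compounds are added to genetically altered yeast, and growth is compared with cultures given vehicle alone to give percent inhibition.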
Test [4] is described as follows: NCI Yeast Anticancer Drug Screen. Data for the cln2 rad14 strain (AID 165).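 Further: 0% = growth equal to vehicle treated cultures.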 Particulars: S. cerevisiae cln2 rad14 strain, at 50.0 µM, stronger effect = higher value. In short, it runs like this:
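Readout is yeast growth inhibition versus vehicle-treated controls, using a strain with cln2 and rad14 alterations exposed to compound.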

A short description of test [5]: NCI Yeast Anticancer Drug Screen. Data for the bub3 strain (AID 167). The following applies: S. cerevisiae bub3 mutant strain, at 50.0 µM, stronger effect = higher value. In short, it runs like this: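 Steps: expose the mutant yeast strain to compound; grow alongside vehicle-treated cultures; measure growth; express inhibition against the vehicle cultures.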
The nature of test [6]: NCI Yeast Anticancer Drug Screen. Data for the mlh1 rad18 strain (AID 175). Particulars: S. cerevisiae mlh1 rad18 strain growth inhibition; at 50.0 µM; stronger effect = higher value. In short, it runs like this: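 Genetically defined yeast (DNA repair-deficient) exposed to compounds; growth inhibition determined relative to vehicle.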

For the molecule `O=[N+]([O-])c1cccc(C(O)(C(F)(F)F)C(F)(F)F)c1`, the growth inhibition was -19.1% in test [1]; 6.2% in test [2]; 1.7% in test [3]; 24.1% in test [4]; 42.7% in test [5]; 14% in test [6].
With `O=c1[nH]c(=O)n(CCCCOc2ccccc2)cc1-c1ccccc1`, the growth inhibition in test [1] was 3.75%; in test [2] it was 10.2%; in test [3], 19.6%; in test [4], 0.7%; in test [5], 12.1%; in test [6], 5.9%.
Turning to `CCOC(=O)N/C=C/C(C)=O`, the growth inhibition in test [1] was -31.1%; in test [2] it was -14.2%; in test [3] it was -1.5%; in test [4] it was -29.4%; in test [5], -6.35%; in test [6], -14.5%.
Turning to `NC(N)=NS(=O)(=O)c1ccc(NC(=O)c2ccc(Cl)c3c(Nc4ccc(S(=O)(=O)N=C(N)N)cc4)c4ccccc4nc23)cc1`, the growth inhibition in test [1] is 32.2%; in test [2] it was 31.6%; in test [3], 30.9%; in test [4], 34.5%; in test [5], 10.2%; in test [6], 29.1%.
Consider `CC(C)(C)[N+](=O)[O-]`, for which the growth inhibition is -17.2% in test [1]; -27.1% in test [2]; -10.7% in test [3]; 4.95% in test [4]; 1.4% in test [5]; 17.1% in test [6].
Turning to `CCCCCC(N)C(=O)O` (stereo unspecified), the growth inhibition in test [1] was 1.7%; in test [2], 6%; in test [3] it was -14.5%; in test [4] it was -22.1%; in test [5], -2.35%; in test [6] it was -17.9%.
For the molecule `CCCCNc1ccccc1`, the growth inhibition in test [1] was 30.4%; in test [2] it was 6.3%; in test [3], 28.8%; in test [4], -21%; in test [5], -6.25%; in test [6] it was 42.5%.
Take `Cc1ccc(C(O)c2ccccc2)cc1` (stereo unspecified): the growth inhibition in test [1] was 25.4%; in test [2] it was 6.55%; in test [3], 17.4%; in test [4] it was -61.6%; in test [5], 1.4%; in test [6], 9.5%.
Consider `CC(C)CC(NC(=O)C(O)C(N)Cc1ccccc1)C(=O)O` (stereo unspecified), for which the growth inhibition was 56.5% in test [1]; 26.6% in test [2]; 60.4% in test [3]; 47.8% in test [4]; 36% in test [5]; -21.7% in test [6].
With `C=C(C)c1ccccc1N`, the growth inhibition was -1.75% in test [1]; -40.4% in test [2]; -4.65% in test [3]; 6.95% in test [4]; -26.4% in test [5]; 14.1% in test [6].
For `Cc1cccc(NCc2ccncc2)n1`, the growth inhibition in test [1] is 19.2%; in test [2], 9.2%; in test [3], 26.8%; in test [4], 2.15%; in test [5] it was 1.85%; in test [6], 6.75%.
As for `C[N+](C)(C)CCOC(=O)/C=C/c1cnc[nH]1`, the growth inhibition in test [1] was 9.7%; in test [2], 10.9%; in test [3] it was 37.7%; in test [4], 23.6%; in test [5], 6.4%; in test [6], 16.1%.
As to `O=C(NCCCN(CCCCN(CCCNC(=O)C(F)(F)F)Cc1ccc2ccccc2c1)Cc1ccc2ccccc2c1)C(F)(F)F`, the growth inhibition in test [1] is 83.4% (active); in test [2], 87.3% (active); in test [3], 88.5% (active); in test [4], 88.2% (active); in test [5], 87% (active); in test [6] it was 92.5% (active).
`CCN(CC)Cc1ncccc1O`: the growth inhibition was 8.5% in test [1]; -15.8% in test [2]; -22.4% in test [3]; -2.25% in test [4]; -5.8% in test [5]; 16.1% in test [6].
As to `CC1C2=C(CC(C)(C)CC2=O)OC2=C1C(=O)CC(C)(C)C2`, the growth inhibition is -16.1% in test [1]; -7.9% in test [2]; -7.8% in test [3]; -5.3% in test [4]; 4.65% in test [5]; -3.5% in test [6].
On to `CC(=O)Nc1cccc(O)c1`, for which the growth inhibition in test [1] is 18.4%; in test [2], 5.3%; in test [3], 25.1%; in test [4], -13.8%; in test [5] it was -8.7%; in test [6] it was 22.6%.
As for `O=c1[nH]c2ccccc2c(O)c1-c1ccccc1`, the growth inhibition in test [1] is 6.95%; in test [2], 0.8%; in test [3], -17%; in test [4] it was -8.6%; in test [5], -22.5%; in test [6], 0.65%.
In the case of `O=C1C=CC(=O)C1N=Nc1ccccc1`, the growth inhibition in test [1] is 43.9%; in test [2], 19.1%; in test [3], 16.9%; in test [4], 18.3%; in test [5], -3.15%; in test [6], 28.3%.
As for `NC(=O)CSCC(=O)O`, the growth inhibition in test [1] was -5.9%; in test [2], -6.2%; in test [3], 14.5%; in test [4] it was -0.15%; in test [5], -23.2%; in test [6] it was -14.1%.
For `Nn1c(SSSSc2nnc(-c3ccccc3)n2N)nnc1-c1ccccc1`, the growth inhibition in test [1] is -12.8%; in test [2] it was 3.85%; in test [3], -27.2%; in test [4] it was -19.7%; in test [5], 14.6%; in test [6] it was 4%.
For `Cc1cc(C(C)C)c(C)cc1C(C)C`, the growth inhibition in test [1] was -18.9%; in test [2], -4.25%; in test [3], -14.4%; in test [4] it was -7%; in test [5] it was -6.2%; in test [6], -4.15%.
